Screens as filed in PubChem.
This is a sample that favours compounds with a hit; in the whole collection about 4% have one here.
RAD52 anneal inh: blocks human RAD52 DNA annealing. recombinant RAD52 DNA annealing, FRET fluorescence. inhibition, % at 18.7 µM. 360,000 compounds, 0.46% hits;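 active = every replicate showing at least 50% inhibition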
DENV2 CPE: DENV2-induced cell death inhibition; DENV2-infected cells, cytopathic effect rescue, plate reader; CPE inhibition, % at 9.99 µM; 350,000 compounds, 1.7% hits; in the data active = CPE inhibition above about 20%, passing the limit was not always enough; tested in BHK-21 cells;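 note: 0% = median of neutral control wells and 100% = median of positive control wells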
AF4-AF9 inh: blocks AF4 peptide binding to human AF9 | P42568 | AlphaScreen, biotin-AF4 peptide binding to FLAG-AF9 | inhibition, % at 10 µM | 350,000 compounds, 0.47% hits | AID 651704;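 active = every replicate reaching a set inhibition limit, whatever the replicate mean, cut at about 25% in these data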;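 note: 0% = plate neutral control median and 100% = total signal loss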
ERAP1 inh: ERAP1 (human) enzyme inhibition | Q9NZ08 | recombinant ERAP1, Leu-AMC fluorescence, 60 min | inhibition, % at 10.7 µM | 340,000 compounds, 0.15% hits | AID 652197;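 active = mean replicate inhibition of at least 30%, or all replicates individually reaching that 30% level; inactive = mean below 30% and not every replicate reaching it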;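 note: 0% = neutral control wells and 100% = L-leucinethiol positive control wells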
FGF22 binding: shifts melting point of recombinant human FGF22. activity (Tm shift, normalised), % at 9.99 µM. AID 651658. Q9HCT0. recombinant FGF22 thermal shift, SYPRO orange fluorescence; percent of sucrose octasulfate shift, DMSO zero. 340,000 compounds, 1.5% hits;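 active = mean Tm shift, scaled 0 neutral to 100 positive control, at about 1.3% or above, every replicate too, limit read from the data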
Target sequence (Q9HCT0 whole entry, looked up): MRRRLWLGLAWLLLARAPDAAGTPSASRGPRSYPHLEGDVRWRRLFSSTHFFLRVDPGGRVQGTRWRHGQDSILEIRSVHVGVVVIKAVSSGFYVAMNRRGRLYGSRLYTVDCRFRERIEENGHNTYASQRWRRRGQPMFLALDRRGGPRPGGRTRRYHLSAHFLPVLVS
* = called active by the depositor; u = inconclusive; x = no result given.

SMILES	RAD52 anneal inh	DENV2 CPE	AF4-AF9 inh	ERAP1 inh	FGF22 binding
O=C(Cc1ccccc1)N1CC2(C1)[C@H](c1ccccc1)[C@H](CO)N2S(=O)(=O)Cc1ccccc1	-83.1	5.0	-10.3	-5.1	0.1
C[C@H](O)C#Cc1cnc2c(c1)C(=O)N([C@H](C)CO)C[C@H](C)[C@H](CN(C)C(=O)CC1CC1)O2	-2.8	-3.1	-1.4	-0.5	-0.1
CCC(=O)N1CC(=O)N2[C@H](CO)[C@H](c3ccc(-c4cccnc4)cc3)[C@H]2C1	3.4	u	-2.0	-1.9	x
CCOC(=O)Nc1cc(C(=O)OC)ccc1C	8.3	x	x	0.7	x
CN(C)C(=O)C[C@H]1C=C[C@H](NC(=O)C2CCC2)[C@@H](CO)O1	-7.6	4.9	-2.2	-0.9	0.1
COc1ccc(NC(=O)N(C)C[C@@H]2Oc3ccc(NC(=O)Nc4c(C)noc4C)cc3CC(=O)N([C@@H](C)CO)C[C@@H]2C)cc1	4.0	-4.9	-7.2	-3.4	0.0
OC(Cc1cccnc1)(c1ccccc1)c1ccccc1	-7.5	u	0.8	2.6	0.1
O=C(C[C@@H]1CC[C@H]2[C@@H](COC[C@@H](O)CN2S(=O)(=O)c2ccc(Cl)cc2)O1)NCCN1CCCC1	12.0	23.1*	-4.3	2.5	-0.9
O=C(C[C@@H]1CC[C@H]2[C@@H](COC[C@H](O)CN2Cc2nccs2)O1)NCc1ccc(F)cc1	-20.7	1.3	-4.0	2.0	0.1
COc1cc(O)c(C(C)=O)c2c1C=CC(C)(C)O2	-0.4	26.7*	-5.7	0.8	-0.4
C[C@@H]1CN([C@H](C)CO)C(=O)c2c(c3ccccc3n2C)-c2ccccc2CO[C@H]1CN(C)C(=O)[C@@H]1CCCN1C	-6.6	2.0	0.5	3.6	-0.2
CCOc1ccc(S(=O)(=O)N2CCN(C(=S)NC3CC3)CC2)cc1	-11.8	-2.1	0.1	-0.6	-0.2
O=C(C[C@@H]1CC[C@H](NC(=O)Cc2cccnc2)[C@@H](CO)O1)Nc1ccccc1	5.7	44.3*	-2.0	1.1	x
CCN(CC)C(=O)c1ncn2c1C(=O)NC[C@H]2C	-5.1	11.4	0.2	-4.2	-0.2
COc1ccc(CC(=O)NC(C)c2nnc(SCC(=O)Nc3cc(C)ccc3OC)n2C)cc1 (stereo not given)	-8.1	-2.5	0.4	3.2	1.6*
C[C@@H]1CCCCO[C@@H](CN(C)Cc2ccncc2)[C@H](C)CN([C@@H](C)CO)C(=O)c2cc(NC(=O)C3CCCCC3)ccc2O1	2.2	-3.3	-3.4	0.3	-0.3
CCC(C)n1nccc1NC(=O)C(C)Cl (stereo not given)	-11.8	-6.8	-0.5	-3.9	43.4*
Cc1oc(-c2ccc3ccccc3c2)nc1CN(C)C(C)c1ccncn1 (stereo not given)	-43.3	7.9	8.2	-1.9	43.5*
O=[N+]([O-])c1ccc(Nc2nc(NC3CCCCC3)nc(N3CCCC3)n2)cc1	-4.0	x	20.2	-0.4	43.7*
COc1cccc(C#Cc2cnc3c(c2)C(=O)N([C@H](C)CO)C[C@@H](C)[C@H](CN(C)C)O3)c1	31.9	7.4	10.4	2.7	-0.4
Cc1ccc(-n2c(=O)cc(N3CC(C)OC(C)C3)[nH]c2=O)cc1 (stereo not given)	-5.0	10.7	44.1*	2.3	0.1
CO[C@@H]1CN(C)C(=O)c2ccc(NC(=O)c3nc4ccccc4s3)cc2OC[C@@H](C)N(Cc2ccccc2)C[C@H]1C	2.7	-4.6	2.1	2.6	0.2
O=C(c1ccncc1)N1C[C@H]2[C@@H](c3ccccc31)[C@H](CO)N2C(=O)c1ccccc1F	1.9	43.4*	0.6	3.3	0.7
CC(=O)Nc1cccc(NC(=S)Nc2ccc(F)c(Cl)c2)c1	-16.6	-1.4	1.0	1.3	1.3*
O=C(N[C@@H]1C[C@@H]2O[C@@H](CO)CC[C@@H]2O[C@@H]1CCc1ccc(C#Cc2ccccc2)cc1)c1ccccn1	-30.0	11.1	-3.3	-1.0	x
CO[C@H]1CN(C)C(=O)c2cc(NC(=O)C3CCC3)ccc2OC[C@@H](C)N(Cc2ccc(F)cc2)C[C@H]1C	-6.4	12.4	3.1	-1.1	-0.3
Clc1cccc(Cl)c1CSc1nnc(-c2ccncc2)s1	-0.5	70.1*	-3.6	x	0.5
C[C@H](CO)N1C[C@H](C)[C@@H](CN(C)Cc2cccnc2)Oc2cc(-c3ccccc3F)ccc2S1(=O)=O	x	46.1*	x	x	x
